Results filed as inconclusive are left out. Calls of active or inactive are those of the source. Unless noted, calls follow the shape of the dose curve; as a rule, active = well fitted curve in the direction sought with a large enough effect; inconclusive = small, poorly fitted or top-dose-only effect, or another doubt; inactive = no such curve, though single readings can be large; an effect the other way counts as inactive or inconclusive.
Columns and labels:
[1] = Cell Viability - Mesenchymal (AID 546); conditions: mesenchymal cells viability, qHTS; activity change, negative = cytotoxicity: at 91.7 µM (top of the series);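 also: cells exposed to compound for 40 hours before reading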
Method in brief: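 In this qHTS cytotoxicity format, glomerulus-derived human mesenchymal kidney cells received compound for 40 hr, then luciferase-based ATP quantitation. Concentration-response data were fitted with the Hill equation.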

[2] = Cellular Toxicity (caspase-3) Jurkat (AID 655); conditions: Jurkat caspase-3 activation, luminescence, DMSO = 0%, tamoxifen = 100%; at 92.2 µM (top of the series);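 also: cells exposed to compound for 16 h at 37 °C before reading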
Method in brief: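 Jurkat cells (5000/well) in complete medium exposed 16 h at 37 C; caspase-3/7 activity read by Caspase-Glo luminescence after 20 min at room temperature. Normalized to DMSO and 100 uM tamoxifen; AC50 from Hill fits.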

[3] = Cellular Toxicity (caspase-3) BJ (AID 658);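 also: 0% = DMSO basal and 100% = 10 µM staurosporine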
Method in brief: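 Plated BJ cells (1000/well) rested 5 hr, received compound for 16 hr at 37 °C, then Caspase-Glo 3/7 reagent for 1 hr at room temperature before luminescence reading.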

[4] = Cellular Toxicity (caspase-3) MRC-5 (AID 659);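 also: 0% = DMSO basal and 100% = 10 µM staurosporine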
Method in brief: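 Apoptosis readout in MRC-5 cells: luciferase light generated after caspase 3/7 cleaves a peptide-aminoluciferin substrate, measured post 16 hr compound incubation at 37 °C.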

[5] = Cellular Toxicity (caspase-3) Mesangial (AID 660);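 also: cells exposed to compound for 16 h before the caspase read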
Method in brief: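 AC50 values come from Hill-equation fits of caspase 3/7 activation, measured as Caspase-Glo luminescence in human glomerular mesangial cells exposed to compound for 16 h at 37 °C; 100% set by 100 uM tamoxifen.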

[6] = Cellular Toxicity (caspase-3) SK-N-SH (AID 661);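 also: 0% = DMSO basal and 100% = 10 µM staurosporine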
Method in brief: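 Apoptosis readout in SK-N-SH neuroblastoma: Caspase-Glo 3/7 luminescence following 16 hr treatment in complete culture medium. Normalization used DMSO and 10 uM staurosporine controls.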

[7] = Cellular Toxicity (caspase-3) H-4-II-E (AID 663); conditions: Potency: caspase-3 activation;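 also: cells exposed to compound for 16 hr before readout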
Method in brief: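 Caspase 3/7 activation measured in H-4-II-E cells in complete culture medium after 16 hr treatment at 37 °C, using luciferase-coupled substrate readout; AC50 values come from Hill-equation fits of normalized concentration-response data.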

[8] = Cellular Toxicity (caspase-3) Hek293 (AID 664);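 also: cells exposed to compound for 16 h at 37 °C before readout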
Method in brief: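 Apoptosis readout: Caspase-Glo 3/7 signal in human HEK293 cells following 16-hour compound incubation. Responses scaled between DMSO baseline and 100 uM tamoxifen.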

[9] = Cellular Toxicity (caspase-3) N2a (AID 665);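 also: compound exposure lasted 16 h at 37 °C before readout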
Method in brief: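 Concentration-response qHTS: compound-induced caspase-3/7 luminescence in N2a cells (16 h, 37 °C), relative to DMSO and 10 uM staurosporine controls; AC50 obtained using the standard Hill equation.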

[10] = Cellular Toxicity (caspase-3) NIH 3T3 (AID 666);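 also: caspase signal read after 16 h compound exposure; 0% = DMSO basal and 100% = 100 µM tamoxifen stimulation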
Method in brief: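 Activity: caspase-3/7 induction, NIH 3T3 cells, 16 hr treatment at 37°C, luminescent Caspase-Glo detection; AC50 via Hill equation.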

[11] = Cellular Toxicity (caspase-3) Renal Proximal Tubule (AID 667);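 also: cells exposed to compound for 16 hours at 37 °C before detection; 0% = DMSO basal and 100% = 10 µM staurosporine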
Method in brief: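 Freshly isolated primary rat kidney proximal tubule cells, 1000/well, treated 16 hr at 37 °C, then Caspase-Glo 3/7 luminescence after 1 hr. Normalized to DMSO and 10 uM staurosporine; AC50 from Hill fit.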

[12] = Cell Viability - LYMP2-001 (AID 921);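 also: cells exposed to compound for 24 h at 37 °C; 0% = DMSO only and full inhibition = tetraoctylammonium bromide control wells; nearly all actives have a fitted effect of over 70% in size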
Method in brief: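 Human lymphoblastoid LYMP2-001 cells, 2500 per well, in complete medium, treated 24 h at 37 C. Viability from cellular ATP by CellTiter-Glo luminescence; AC50 from Hill-equation fits of qHTS concentration-response.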

[13] = MultiTox-Fluor Cytotoxicity Assay - LYMP1-001 - Dead Cells (AID 946)
Method in brief: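 Seed 2500 LYMP1-001 cells/well, incubate 5 hr at 37 C; add compound, 16 hr at 37 C; add MultiTox-Fluor reagent, 60 min RT; read dead-cell fluorescence Ex/Em=485/520. Normalize to DMSO and 15 uM tetraoctylammonium bromide.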

[14] = Cell Viability - LYMP1-002 - Assay at 16 hr (AID 948);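 also: 0% = DMSO alone and full effect = 92 µM tetraoctylammonium bromide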
Method in brief: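 LYMP1-002 human lymphoblastoid cells, 2500/well, were treated with compounds for 16 hr at 37 C in complete medium. Viability was read as intracellular ATP by CellTiter-Glo luminescence, and AC50 was derived from a Hill fit to concentration-response data.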

[15] = MultiTox-Fluor Cytotoxicity Assay - LYMP1-002 - Live Cells (AID 955); also: % is scaled to controls: 0 for no effect and ±100 for the full control effect
Method in brief: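 In this qHTS viability format, lymphoblastoid cells (LYMP1-002, human) received compound for 16 hr at 37 C. Fluorogenic GF-AFC cleavage by viable cells was detected at 405/510 nm after 1 h at room temperature.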

[16] = MultiTox-Fluor Cytotoxicity Assay - LYMP1-003 - Dead Cells (AID 961); also: nearly all actives have a fitted effect of over 70% in size
Method in brief: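 LYMP1-003 lymphoblastoid, 2500 cells/well, 5 hr settle then 16 hr cpd at 37 C; MultiTox-Fluor reagent 60 min RT; Ex/Em 485/520 dead-cell signal; norm. DMSO = 0%, 15 uM tetraoctylammonium bromide = 100%; Hill AC50.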

[17] = target: Peroxisome proliferator-activated receptor gamma (Homo sapiens) (UniProt P37231); test: qHTS assay for small molecule agonists of peroxisome proliferator-activated receptor gamma signaling (AID 588536; active = well fitted curve in the direction sought with a large enough effect in the signal ratio, with a control signal flat, not every such curve was filed as active; the % refers to the signal ratio;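 also: 0% = DMSO basal wells and 100% = rosiglitazone at 2 µM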)
Method in brief: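 Beta-lactamase reporter read-out: CCF4 fluorescence (ex 405, em 460/530 nm) after 2 h at RT. HEK293 GeneBLAzer cells were treated for 16 h at 37 C. Hill fits gave EC50 and efficacy versus 2 uM rosiglitazone (100%) and DMSO (0%).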

[18] = target: Thyroid hormone receptor beta (Homo sapiens) (UniProt P10828); test: qHTS assay for small molecule agonists of thyroid hormone receptor beta signaling (AID 588545; calls by dose curve)
Method in brief: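 Cells (2500/well) were seeded, incubated 4 hrs at 37 C, dosed with a compound series, incubated 18 hrs, loaded with CCF4 dye for 2 hrs at RT, then read for fluorescence. Data were scaled between DMSO (0%) and 10 nM T3 (100%).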

[19] = target: Voltage-gated inwardly rectifying potassium channel KCNH2 (Homo sapiens) (UniProt Q12809); test: qHTS Assay for Small Molecule Inhibitors of the Human hERG Channel Activity (AID 588834);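 also: top concentration of the series differs between compounds; % is scaled to controls: 0 for no effect and ±100 for the full control effect; lower thallium flux fluorescence means stronger hERG block; nearly all actives have a fitted effect of over 50% in size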
Method in brief: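 Thallium serves as surrogate for K+ influx through BacMam-delivered hERG in U2OS cells. Compounds are added for about 10 minutes after dye loading; stimulation buffer then starts flux, monitored kinetically on FDSS.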

[20] = qHTS assay for small molecule activators of the p53 signaling pathway (AID 651743; active = well fitted activation curve with a large enough effect in the signal ratio, not every such curve was filed as active; the % refers to the signal ratio; also: % of control where 0% means no effect); conditions: HCT-116 p53RE-bla, beta-lactamase FRET ratio, 16 h; activation: active compounds read high
Method in brief: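 Here HCT-116 cells with an integrated p53-responsive beta-lactamase gene were incubated with compounds (16 hours, 37 C) after a 5-hour plating period; beta-lactamase activity was detected as fluorescence intensity via B/G FRET substrate.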

Sequence of Thyroid hormone receptor beta (Homo sapiens) (P10828 whole entry, looked up): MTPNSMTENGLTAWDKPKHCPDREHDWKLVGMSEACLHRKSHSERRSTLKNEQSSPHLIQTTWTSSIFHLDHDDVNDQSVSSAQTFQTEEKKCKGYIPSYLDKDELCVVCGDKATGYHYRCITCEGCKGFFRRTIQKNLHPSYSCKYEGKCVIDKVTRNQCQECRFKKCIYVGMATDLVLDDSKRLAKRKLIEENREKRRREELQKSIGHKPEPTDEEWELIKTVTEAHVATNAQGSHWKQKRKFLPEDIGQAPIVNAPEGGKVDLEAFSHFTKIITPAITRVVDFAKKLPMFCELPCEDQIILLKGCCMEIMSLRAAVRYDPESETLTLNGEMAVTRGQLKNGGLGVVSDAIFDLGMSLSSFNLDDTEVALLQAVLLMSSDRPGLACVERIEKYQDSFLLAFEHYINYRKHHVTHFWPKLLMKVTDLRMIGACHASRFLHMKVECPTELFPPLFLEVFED
Sequence of Peroxisome proliferator-activated receptor gamma (Homo sapiens) (P37231 whole entry, looked up): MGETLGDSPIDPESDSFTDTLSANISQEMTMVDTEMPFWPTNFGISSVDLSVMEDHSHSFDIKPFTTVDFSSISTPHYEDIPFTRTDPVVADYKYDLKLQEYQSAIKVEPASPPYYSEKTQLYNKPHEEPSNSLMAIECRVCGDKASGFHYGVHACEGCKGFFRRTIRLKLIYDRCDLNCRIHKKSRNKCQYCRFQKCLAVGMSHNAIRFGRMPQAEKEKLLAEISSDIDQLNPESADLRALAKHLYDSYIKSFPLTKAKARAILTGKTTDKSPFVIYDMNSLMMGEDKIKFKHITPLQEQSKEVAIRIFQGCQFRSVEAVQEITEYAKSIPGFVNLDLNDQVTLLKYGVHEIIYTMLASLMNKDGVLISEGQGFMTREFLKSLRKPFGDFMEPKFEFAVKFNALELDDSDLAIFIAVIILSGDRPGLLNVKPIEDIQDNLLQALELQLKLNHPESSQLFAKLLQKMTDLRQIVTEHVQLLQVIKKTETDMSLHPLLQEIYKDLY
Sequence of Voltage-gated inwardly rectifying potassium channel KCNH2 (Homo sapiens) (Q12809 whole entry, looked up): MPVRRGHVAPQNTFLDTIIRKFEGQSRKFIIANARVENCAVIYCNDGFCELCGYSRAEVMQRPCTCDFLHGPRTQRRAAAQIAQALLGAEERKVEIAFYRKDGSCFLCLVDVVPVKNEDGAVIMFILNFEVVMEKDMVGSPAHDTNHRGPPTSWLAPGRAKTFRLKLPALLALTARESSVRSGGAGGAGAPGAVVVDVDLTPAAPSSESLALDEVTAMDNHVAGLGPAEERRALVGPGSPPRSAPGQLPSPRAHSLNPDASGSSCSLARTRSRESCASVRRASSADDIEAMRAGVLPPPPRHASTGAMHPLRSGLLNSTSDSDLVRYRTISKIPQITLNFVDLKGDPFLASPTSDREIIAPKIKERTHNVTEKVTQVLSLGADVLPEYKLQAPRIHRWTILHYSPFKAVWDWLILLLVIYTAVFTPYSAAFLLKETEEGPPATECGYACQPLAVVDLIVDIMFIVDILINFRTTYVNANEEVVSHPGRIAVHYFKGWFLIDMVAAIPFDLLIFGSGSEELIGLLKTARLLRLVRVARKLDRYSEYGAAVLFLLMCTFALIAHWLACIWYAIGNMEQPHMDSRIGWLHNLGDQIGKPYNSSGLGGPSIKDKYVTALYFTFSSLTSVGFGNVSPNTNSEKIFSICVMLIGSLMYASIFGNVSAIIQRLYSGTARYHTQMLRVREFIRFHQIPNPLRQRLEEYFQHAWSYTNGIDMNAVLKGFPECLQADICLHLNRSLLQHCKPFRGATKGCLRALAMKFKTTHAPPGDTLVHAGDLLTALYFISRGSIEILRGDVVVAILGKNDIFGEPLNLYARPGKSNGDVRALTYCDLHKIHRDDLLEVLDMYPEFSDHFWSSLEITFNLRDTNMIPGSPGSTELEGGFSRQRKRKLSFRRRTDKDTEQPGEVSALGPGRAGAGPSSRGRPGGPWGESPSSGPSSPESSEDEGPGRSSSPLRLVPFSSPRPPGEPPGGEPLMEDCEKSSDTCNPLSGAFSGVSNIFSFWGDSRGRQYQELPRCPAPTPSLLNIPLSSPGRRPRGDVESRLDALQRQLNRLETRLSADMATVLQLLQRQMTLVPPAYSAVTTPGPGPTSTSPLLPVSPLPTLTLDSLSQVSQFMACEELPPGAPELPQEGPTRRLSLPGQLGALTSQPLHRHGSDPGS

COc1ccc(/C=C/c2cc(OC)cc(=O)o2)cc1
inactive: activity change, negative = cytotoxicity [1] -3.53% | caspase-3 activation [2] -4.41% | outcome [3] | outcome [4] | outcome [5] | outcome [6] | Potency [7] | outcome [8] | outcome [9] | outcome [10] | outcome [11] | Potency [12] | Potency [13] | Potency [14] | Potency [15] | Potency [16] | outcome [17] | outcome [18] | Potency [19] | activation [20] 10.5%

COc1cc(/C=C/c2ccccc2)oc(=O)c1
inactive: activity change, negative = cytotoxicity [1] -9.29% | caspase-3 activation [2] -4.56% | outcome [3] | outcome [4] | outcome [5] | outcome [6] | Potency [7] | outcome [8] | outcome [9] | outcome [10] | outcome [11] | Potency [12] | Potency [13] | Potency [14] | Potency [15] | Potency [16] | outcome [17] | outcome [18] | Potency [19] | activation [20] -4.84%

CC1=C2[C@H](/C=C(\C)C(=O)O)CC[C@@H](C)[C@H]2CC1
active: caspase-3 activation [2] 97.3%
inactive: activity change, negative = cytotoxicity [1] 9.76% | outcome [3] | outcome [4] | outcome [5] | outcome [6] | Potency [7] | outcome [8] | outcome [9] | outcome [10] | outcome [11] | Potency [12] | Potency [13] | Potency [14] | Potency [15] | Potency [16] | outcome [17] | outcome [18] | Potency [19] | activation [20] -7.78%

O=C(O)c1ccccc1
inactive: activity change, negative = cytotoxicity [1] 4.89% | caspase-3 activation [2] 0.102% | outcome [3] | outcome [4] | outcome [5] | outcome [6] | Potency [7] | outcome [8] | outcome [9] | outcome [10] | outcome [11] | Potency [12] | Potency [13] | Potency [14] | Potency [15] | Potency [16] | outcome [17] | Potency [19] | activation [20] 7.69%

From PubChem BioAssay (NCATS)
